# Source: PubChem BioAssay (NCI)
# About 79,000 compounds went through this panel and 15% of them were active in at least one assay; those are over-represented in the sample as a whole. Values without a mark were called inactive. Active and inactive are the calls of the source. No stated cut-off is given here; in the data, active means growth inhibition above about 70%; inactive means the rest.
# What was measured:
# [1] = NCI Yeast Anticancer Drug Screen. Data for the rad52 strain (AID 147);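 further: 0% = growth of vehicle-treated control cultures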; conditions: S. cerevisiae rad52 mutant growth inhibition, stronger effect = higher value
# Summary of the method: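 The repair-mutant yeast strain was incubated with compounds, then growth was read and inhibition derived relative to vehicle.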
# [2] = NCI Yeast Anticancer Drug Screen. Data for the rad50EPP+ strain (AID 151);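 further: 0% = growth of vehicle-treated control cultures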; conditions: S. cerevisiae rad50 mutant strain, stronger effect = higher value
# Summary of the method: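 Vehicle-normalised growth inhibition; rad50EPP+ yeast strain, altered in DNA damage repair, compound-treated.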
# [3] = NCI Yeast Anticancer Drug Screen. Data for the mgt1 strain (AID 153); conditions: S. cerevisiae mgt1 mutant growth inhibition, stronger effect = higher value
# Summary of the method: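 Vehicle-normalized growth inhibition is determined in mgt1 yeast, a strain selected for a defined alteration in DNA repair or cell cycle control.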
# [4] = NCI Yeast Anticancer Drug Screen. Data for the rad50 strain (AID 155);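 further: 0% = growth of vehicle-only cultures of the same strain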; conditions: S. cerevisiae rad50 strain growth inhibition, stronger effect = higher value
# Summary of the method: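 Compounds were tested on a yeast strain with an engineered DNA damage repair alteration; the reported value is growth inhibition normalised to vehicle treatment.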
# [5] = NCI Yeast Anticancer Drug Screen. Data for the mec2-1 strain (AID 157); conditions: S. cerevisiae mec2-1 strain, stronger effect = higher value
# Summary of the method: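 Mutant yeast (mec2-1) grown with compound; growth inhibition relative to vehicle control reported.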
# [6] = NCI Yeast Anticancer Drug Screen. Data for the rad14 strain (AID 159);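 further: 0% = growth of vehicle-treated control cultures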; conditions: S. cerevisiae rad14 strain growth inhibition, stronger effect = higher value
# Summary of the method: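 Compound-treated yeast with a defined DNA-repair lesion; growth inhibition normalised to vehicle-treated cultures.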
# [7] = NCI Yeast Anticancer Drug Screen. Data for the sgs1 mgt1 strain (AID 161);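 further: 0% = growth of cultures given vehicle only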; conditions: S. cerevisiae sgs1 mgt1 strain, stronger effect = higher value
# Summary of the method: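 Growth of a repair-deficient yeast mutant was monitored after compound treatment and expressed as inhibition relative to vehicle-treated cultures.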
# [8] = NCI Yeast Anticancer Drug Screen. Data for the CLN2oe strain (AID 163);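 further: 0% = growth of vehicle-only control cultures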; conditions: S. cerevisiae CLN2oe strain, stronger effect = higher value
# Summary of the method: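 Compounds are applied to yeast harbouring a defined cell-cycle control change; reduced growth compared with vehicle-treated controls gives the value.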
# [9] = NCI Yeast Anticancer Drug Screen. Data for the cln2 rad14 strain (AID 165);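 further: 0% = growth equal to vehicle treated cultures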; conditions: S. cerevisiae cln2 rad14 strain, stronger effect = higher value
# Summary of the method: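 Readout is yeast growth inhibition versus vehicle-treated controls, using a strain with cln2 and rad14 alterations exposed to compound.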
# [10] = NCI Yeast Anticancer Drug Screen. Data for the bub3 strain (AID 167); conditions: S. cerevisiae bub3 mutant strain, stronger effect = higher value
# Summary of the method: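 Growth of a checkpoint-deficient yeast mutant is measured after compound exposure. Values represent inhibition relative to vehicle.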
# [11] = NCI Yeast Anticancer Drug Screen. Data for the wt2 strain (AID 169);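 further: 0% = growth of vehicle-treated yeast cultures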; conditions: S. cerevisiae wt2 strain growth inhibition, stronger effect = higher value
# Summary of the method: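 Against vehicle-treated controls, the growth of yeast exposed to each compound was compared, and the inhibition was recorded.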
# [12] = NCI Yeast Anticancer Drug Screen. Data for the mlh1 strain (AID 171);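 further: 0% = growth of vehicle-treated control cultures of the same strain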; conditions: S. cerevisiae mlh1 strain growth inhibition, stronger effect = higher value
# Summary of the method: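 Measured: yeast growth. Reference: vehicle-treated controls. Organism: strain with a defined alteration affecting DNA damage repair or cell cycle control, treated with compound.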
# [13] = NCI Yeast Anticancer Drug Screen. Data for the sgs1 strain (AID 173);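 further: 0% = growth of vehicle-only control cultures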; conditions: S. cerevisiae sgs1 mutant, stronger effect = higher value
# Summary of the method: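 Each compound was added to cultures of the altered yeast strain. Growth was recorded, and inhibition was derived by comparison with vehicle controls.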
# [14] = NCI Yeast Anticancer Drug Screen. Data for the mlh1 rad18 strain (AID 175); conditions: S. cerevisiae mlh1 rad18 strain growth inhibition, stronger effect = higher value
# Summary of the method: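 Genetically defined yeast (DNA repair-deficient) exposed to compounds; growth inhibition determined relative to vehicle.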
# [15] = NCI Yeast Anticancer Drug Screen. Data for the rad18 strain (AID 177); conditions: S. cerevisiae rad18 mutant growth inhibition, stronger effect = higher value
# Summary of the method: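 Vehicle-treated cultures served as the baseline for scoring compound-induced growth inhibition in DNA-repair-mutant yeast.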
# [16] = NCI Yeast Anticancer Drug Screen. Data for the wt1 strain (AID 149);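 further: 0% = growth of vehicle-treated wt1 cultures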; conditions: S. cerevisiae wt1 strain (SPY 50644) growth inhibition, stronger effect = higher value
# Summary of the method: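 Readout: yeast growth inhibition, normalised to vehicle controls, in the wt1 strain exposed to test compounds.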
# [17] = at 5.0 µM (retest, dose inferred, filed as 0.5)
# [18] = at 50.0 µM (retest, dose inferred, filed as 5.0)
smiles,measurement,setting,value
NC(=O)c1c([N+](=O)[O-])cc(C(F)(F)F)cc1[N+](=O)[O-],growth inhibition,[1]; at 1.2 µM,2%
same,growth inhibition,[1]; at 3.7 µM,1%
same,growth inhibition,[1]; at 11.0 µM,3%
same,growth inhibition,[1]; at 33.0 µM,6%
same,growth inhibition,[1]; at 100.0 µM,7%
same,growth inhibition,[2]; at 1.2 µM,1%
same,growth inhibition,[2]; at 3.7 µM,5%
same,growth inhibition,[2]; at 11.0 µM,7%
same,growth inhibition,[2]; at 33.0 µM,16%
same,growth inhibition,[2]; at 100.0 µM,40%
same,growth inhibition,[3]; at 1.2 µM,3%
same,growth inhibition,[3]; at 3.7 µM,5%
same,growth inhibition,[3]; at 11.0 µM,4%
same,growth inhibition,[3]; at 33.0 µM,6%
same,growth inhibition,[3]; at 100.0 µM,6%
same,growth inhibition,[4]; at 1.2 µM,-1%
same,growth inhibition,[4]; at 3.7 µM,0%
same,growth inhibition,[4]; [17],-6%
same,growth inhibition,[4]; at 11.0 µM,-1%
same,growth inhibition,[4]; at 33.0 µM,3%
same,growth inhibition,[4]; [18],-4%
same,growth inhibition,[4]; at 50.0 µM,97.8% (active)
same,growth inhibition,[4]; at 100.0 µM,11%
same,growth inhibition,[5]; at 1.2 µM,0%
same,growth inhibition,[5]; at 3.7 µM,0%
same,growth inhibition,[5]; [17],18%
same,growth inhibition,[5]; at 11.0 µM,0%
same,growth inhibition,[5]; at 33.0 µM,3%
same,growth inhibition,[5]; [18],3%
same,growth inhibition,[5]; at 50.0 µM,97.2% (active)
same,growth inhibition,[5]; at 100.0 µM,10%
same,growth inhibition,[6]; at 1.2 µM,2%
same,growth inhibition,[6]; at 3.7 µM,0%
same,growth inhibition,[6]; at 11.0 µM,0%
same,growth inhibition,[6]; at 33.0 µM,0%
same,growth inhibition,[6]; at 100.0 µM,1%
same,growth inhibition,[7]; [17],5%
same,growth inhibition,[7]; [18],2%
same,growth inhibition,[7]; at 50.0 µM,98.4% (active)
same,growth inhibition,[8]; at 1.2 µM,2%
same,growth inhibition,[8]; at 3.7 µM,-1%
same,growth inhibition,[8]; at 11.0 µM,-4%
same,growth inhibition,[8]; at 33.0 µM,-5%
same,growth inhibition,[8]; at 100.0 µM,-4%
same,growth inhibition,[9]; [17],8%
same,growth inhibition,[9]; [18],22%
same,growth inhibition,[9]; at 50.0 µM,84.3% (active)
same,growth inhibition,[10]; at 1.2 µM,-1%
same,growth inhibition,[10]; at 3.7 µM,-1%
same,growth inhibition,[10]; [17],7%
same,growth inhibition,[10]; at 11.0 µM,0%
same,growth inhibition,[10]; at 33.0 µM,-1%
same,growth inhibition,[10]; [18],23%
same,growth inhibition,[10]; at 50.0 µM,93.1% (active)
same,growth inhibition,[10]; at 100.0 µM,5%
same,growth inhibition,[11]; at 1.2 µM,0%
same,growth inhibition,[11]; at 3.7 µM,1%
same,growth inhibition,[11]; at 11.0 µM,3%
same,growth inhibition,[11]; at 33.0 µM,4%
same,growth inhibition,[11]; at 100.0 µM,8%
same,growth inhibition,[12]; at 1.2 µM,-2%
same,growth inhibition,[12]; at 3.7 µM,2%
same,growth inhibition,[12]; at 11.0 µM,2%
same,growth inhibition,[12]; at 33.0 µM,3%
same,growth inhibition,[12]; at 100.0 µM,8%
same,growth inhibition,[13]; at 1.2 µM,1%
same,growth inhibition,[13]; at 3.7 µM,3%
same,growth inhibition,[13]; at 11.0 µM,5%
same,growth inhibition,[13]; at 33.0 µM,11%
same,growth inhibition,[13]; at 100.0 µM,19%
same,growth inhibition,[14]; [17],55%
same,growth inhibition,[14]; [18],12%
same,growth inhibition,[14]; at 50.0 µM,97.8% (active)
same,growth inhibition,[15]; at 1.2 µM,0%
same,growth inhibition,[15]; at 3.7 µM,2%
same,growth inhibition,[15]; at 11.0 µM,4%
same,growth inhibition,[15]; at 33.0 µM,6%
same,growth inhibition,[15]; at 100.0 µM,16%
O=C1CSC(c2cccc(Cl)c2)N1c1ccc(-c2ccc(-n3c(-c4ccccc4)nc4ccccc4c3=O)cc2)cc1 (stereo unspecified),growth inhibition,[1]; at 1.2 µM,1%
same,growth inhibition,[1]; at 3.7 µM,5%
same,growth inhibition,[1]; at 11.0 µM,8%
same,growth inhibition,[1]; at 33.0 µM,7%
same,growth inhibition,[1]; at 100.0 µM,18%
same,growth inhibition,[16]; at 1.2 µM,1%
same,growth inhibition,[16]; at 3.7 µM,1%
same,growth inhibition,[16]; at 11.0 µM,-1%
same,growth inhibition,[16]; at 33.0 µM,-4%
same,growth inhibition,[16]; at 100.0 µM,-3%
same,growth inhibition,[3]; at 1.2 µM,1%
same,growth inhibition,[3]; at 3.7 µM,2%
same,growth inhibition,[3]; at 11.0 µM,3%
same,growth inhibition,[3]; at 33.0 µM,25%
same,growth inhibition,[3]; at 100.0 µM,60%
same,growth inhibition,[4]; at 1.2 µM,2%
same,growth inhibition,[4]; at 3.7 µM,6%
same,growth inhibition,[4]; [17],-2%
same,growth inhibition,[4]; at 11.0 µM,7%
same,growth inhibition,[4]; at 33.0 µM,15%
same,growth inhibition,[4]; [18],61%
same,growth inhibition,[4]; at 50.0 µM,66.8%
same,growth inhibition,[4]; at 100.0 µM,22%
same,growth inhibition,[5]; at 1.2 µM,3%
same,growth inhibition,[5]; at 3.7 µM,4%
same,growth inhibition,[5]; [17],-9%
same,growth inhibition,[5]; at 11.0 µM,6%
same,growth inhibition,[5]; at 33.0 µM,9%
same,growth inhibition,[5]; [18],-26%
same,growth inhibition,[5]; at 50.0 µM,68.5%
same,growth inhibition,[5]; at 100.0 µM,16%
same,growth inhibition,[6]; at 1.2 µM,7%
same,growth inhibition,[6]; at 3.7 µM,9%
same,growth inhibition,[6]; at 11.0 µM,15%
same,growth inhibition,[6]; at 33.0 µM,32%
same,growth inhibition,[6]; at 100.0 µM,47%
same,growth inhibition,[7]; [17],8%
same,growth inhibition,[7]; [18],83% (active)
same,growth inhibition,[7]; at 50.0 µM,43.2%
same,growth inhibition,[8]; at 1.2 µM,13%
same,growth inhibition,[8]; at 3.7 µM,11%
same,growth inhibition,[8]; at 11.0 µM,15%
same,growth inhibition,[8]; at 33.0 µM,15%
same,growth inhibition,[8]; at 100.0 µM,11%
same,growth inhibition,[9]; [17],31%
same,growth inhibition,[9]; [18],46%
same,growth inhibition,[9]; at 50.0 µM,41.6%
same,growth inhibition,[10]; at 1.2 µM,5%
same,growth inhibition,[10]; at 3.7 µM,4%
same,growth inhibition,[10]; [17],10%
same,growth inhibition,[10]; at 11.0 µM,6%
same,growth inhibition,[10]; at 33.0 µM,8%
same,growth inhibition,[10]; [18],85% (active)
same,growth inhibition,[10]; at 50.0 µM,86.8% (active)
same,growth inhibition,[10]; at 100.0 µM,29%
same,growth inhibition,[11]; at 1.2 µM,0%
same,growth inhibition,[11]; at 3.7 µM,-2%
same,growth inhibition,[11]; at 11.0 µM,0%
same,growth inhibition,[11]; at 33.0 µM,15%
same,growth inhibition,[11]; at 100.0 µM,39%
same,growth inhibition,[12]; at 1.2 µM,1%
same,growth inhibition,[12]; at 3.7 µM,5%
same,growth inhibition,[12]; at 11.0 µM,7%
same,growth inhibition,[12]; at 33.0 µM,24%
same,growth inhibition,[12]; at 100.0 µM,42%
same,growth inhibition,[13]; at 1.2 µM,0%
same,growth inhibition,[13]; at 3.7 µM,2%
same,growth inhibition,[13]; at 11.0 µM,10%
same,growth inhibition,[13]; at 33.0 µM,39%
same,growth inhibition,[13]; at 100.0 µM,57%
same,growth inhibition,[14]; [17],5%
same,growth inhibition,[14]; [18],85% (active)
same,growth inhibition,[14]; at 50.0 µM,85.1% (active)
same,growth inhibition,[15]; at 1.2 µM,0%
same,growth inhibition,[15]; at 3.7 µM,3%
same,growth inhibition,[15]; at 11.0 µM,14%
same,growth inhibition,[15]; at 33.0 µM,22%
same,growth inhibition,[15]; at 100.0 µM,31%
